Assay [1] in a line: CCTE_Shafer_MEA_acute_spike_number: CCTE's Neural Acute Assay for Total Number of Spikes, Shafer Lab (AID 2284008).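 On AC50: curve fitted for decrease in spike count so AC50 reflects inhibitors.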 The method in brief: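 Rat primary cortical neurons on 48-well MEA plates, DIV 13 or 15, at 37 C. 40 min baseline then 40 min with compound (0.03-40 uM); spikes detected at 8x rms noise, expressed as percent change from baseline.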
Assay [2] is described as follows: CCTE_Shafer_MEA_acute_firing_rate_mean: CCTE's Neural Acute Assay for Mean Firing Rate, Shafer Lab (AID 2284009).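 Further: analyzed for loss of signal so actives lower firing rate relative to DMSO.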 Put shortly:
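Spontaneous spiking of primary rat cortical networks, DIV 13/15, 37 C. Compound 0.03-40 uM, n ≥3 wells; 40 min baseline vs 40 min treated. Endpoint fitted in loss-of-signal direction against DMSO.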

Assay [3] can be described thus: CCTE_Harrill_HTTr_Viability_MCF7: CCTE's 6-hour Cell Viability Assessment for the High-Throughput Transcriptomics (HTTr) Platform, in MCF-7 cells cultured in DMEM + 10% fetal bovine serum, Harrill Lab (AID 2284010). The method in brief: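 Eight-point concentration series, six-hour exposure. Propidium iodide exclusion imaged to assess membrane integrity as a cytotoxicity readout; bidirectional fitting was done with DMSO as negative control and activity baseline.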

Assay [4] is described as follows: CCTE_Harrill_HTTr_Apoptosis_MCF7: CCTE's 6-hour Apoptosis Assessment for the High-Throughput Transcriptomics (HTTr) Platform, in MCF-7 cells cultured in DMEM + 10% fetal bovine serum, Harrill Lab (AID 2284011). Put shortly: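 MCF-7 cells in DMEM + 10% FBS exposed 6 h to chemicals over an eight-point dilution series. Caspase-3/7 activation imaged by high-content CellEvent Green staining; fitted bidirectionally versus DMSO.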

Assay [5] is described as follows: CCTE_Shafer_MEA_acute_burst_number: CCTE's Neural Acute Assay for Single-Electrode Bursts, Shafer Lab (AID 2284013). The method in brief: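 Burst totals were derived with adaptive spike detection (8x rms threshold) on filtered signals from rat cortical cultures; change relative to pre-treatment baseline after 40-min compound exposure (0.03-40 uM) was fitted in the negative direction against DMSO.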

The nature of assay [6]: CCTE_Shafer_MEA_acute_burst_duration_mean: CCTE's Neural Acute Assay for Mean Burst Duration, Shafer Lab (AID 2284014).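 Further: hits are decreases in mean burst duration relative to DMSO controls.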 The method in brief:
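Acute exposure of mature rat cortical networks (DIV 13 or 15) grown on microelectrode arrays to 0.03-40 uM compound. Mean burst duration compared with the 40-min pre-dose baseline over a 40-min post-dose recording at 37 C.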

Assay [7] can be described thus: CCTE_Shafer_MEA_acute_per_burst_spike_number_mean: CCTE's Neural Acute Assay for Average Number of Spikes Per Burst, Shafer Lab (AID 2284015).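 Further: hits are decreases in mean spikes per burst versus baseline.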 The method in brief:
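Percent change in mean spikes per single-electrode burst is compared between a 40 min baseline and a 40 min recording with compound (0.03-40 uM). Cultures were rat cortical neurons on MEA plates at DIV 13 or 15, recorded at 37 C, with DMSO as the negative control.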

A short description of assay [8]: CCTE_Shafer_MEA_acute_burst_percentage_mean: CCTE's Neural Acute Assay for Percentage of Spikes in a Burst, Shafer Lab (AID 2284017).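 On AC50: curve fitted for loss of signal so potency reflects decreased burst percentage.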 Put shortly:
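Well-level mean burst percentage from a 40-min recording after compound (0.03-40 uM) expressed as percent change from a 40-min baseline at 37C. Cultures: primary rat cortical neurons on MEA, dosed on DIV 13 or 15; fitted downward relative to DMSO.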

Assay [9] in a line: CCTE_Shafer_MEA_acute_burst_percentage_std: CCTE's Neural Acute Assay for Standard Deviation of Burst Percentage, Shafer Lab (AID 2284018).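 Further: fitted in the negative direction so actives lower burst percentage SD.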 Put shortly: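 Primary rat cortical neurons on 16-electrode MEA wells were recorded 40 min at baseline (DIV 13 or 15), then 40 min after compound (0.03-40 uM), at 37 C. Well value is SD across electrodes of spikes-in-bursts/total spikes; endpoint is percent change, DMSO-referenced.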

A short description of assay [10]: CCTE_Shafer_MEA_acute_per_network_burst_spike_number_mean: CCTE's Neural Acute Assay for Average Number of Spikes in a Network Burst, Shafer Lab (AID 2284019). The method in brief:
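Acute exposure of rat primary cortical networks (DIV 13/15) on MEAs; adaptive spike detection at 8x rms noise, 37 C. Percent change in spikes per network burst after 40 min with compound (0.03-40 uM), negative direction vs DMSO.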

Assay [11] can be described thus: CCTE_Shafer_MEA_acute_per_network_burst_spike_number_std: CCTE's Neural Acute Assay for Standard Deviation of Number of Spikes in a Network Burst, Shafer Lab (AID 2284020).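 Further: fitted for decrease in spike-number SD versus DMSO so actives lower it.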 Put shortly:
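Acute MEA exposure, rat cortical neurons, 0.03-40 uM. Per-well % change versus own baseline; DMSO as negative control.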

Assay [12] can be described thus: CCTE_Shafer_MEA_acute_per_network_burst_electrodes_number_mean: CCTE's Neural Acute Assay for Mean Number of Electrodes in a Network Burst, Shafer Lab (AID 2284021).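 Further: curves fitted for decreases only so hits reduce electrodes per burst.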 The method in brief:
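Rat primary cortical neurons on 48-well MEAs, DIV 13 or 15, were treated at 0.03-40 uM. Spikes were detected at 8x rms noise and recorded at 37 C. The mean electrodes per network burst in a 40 min exposure recording was expressed as percent change from a 40 min baseline.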

Assay [13] can be described thus: CCTE_Shafer_MEA_acute_cross_correlation_area: CCTE's Neural Acute Assay for Area of Cross Correlation, Shafer Lab (AID 2284024).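 Further: curves fitted for loss of cross-correlation area so actives lower synchrony.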 The method in brief:
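Rat primary cortical neurons on 48-well MEA, DIV 13 or 15; compounds 0.03-40 uM. Baseline and post-exposure 40 min recordings at 37 C; percent change in area under pooled inter-electrode cross-correlation near zero lag, relative to DMSO.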

A short description of assay [14]: CCTE_Shafer_MEA_acute_cross_correlation_HWHM: CCTE's Neural Acute Assay for Cross Correlation at Half Width at Half Maximum, Shafer Lab (AID 2284026).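 Further: percent change per well from pre-dose baseline in spike cross-correlogram half width; hits are a decrease in cross-correlogram half width relative to DMSO.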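 On outcome: spontaneous network firing of rat primary cortical neurons on multiwell microelectrode arrays.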 The method in brief:
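Rat primary cortical neurons on 48-well MEA plates; 40-min baseline and 40-min post-exposure recordings at 37 C on DIV 13 or 15, compounds 0.03-40 uM. Spikes detected at 8x rms noise; percent change in cross-correlogram HWHM per well vs baseline.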

Assay [15] can be described thus: CCTE_Simmons_MITO_max_resp_rate: CCTE's HepG2 Seahorse XF Respirometric Screening Assay at Maximal Respiratory State [uncoupled], Simmons Lab (AID 2284002). The following applies: actives raise or lower the signal. Put shortly: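 HepG2 oxygen consumption measured on Seahorse XF after FCCP uncoupling, following test compound injection; 7 concentrations from 125 nM to 100 uM final. Readings every 6 min over 72 min, three biological replicates; bidirectional fit versus DMSO.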

Assay [16] in a line: CCTE_Simmons_MITO_inhib_resp_rate: CCTE's HepG2 Seahorse XF Respirometric Screening Assay at Inhibited Respiratory State [full ETC block], Simmons Lab (AID 2284006). Conditions: actives raise or lower the signal. Put shortly:
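Test chemicals at seven final concentrations (125 nM–100 uM) in three biological replicates, with DMSO as vehicle. HepG2 oxygen consumption was then tracked on a Seahorse XF96 for 72 min through FCCP and rotenone/antimycin A phases, with the inhibited-phase rate as the endpoint.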

A short description of assay [17]: CCTE_Simmons_MITO_viability: CellTiter-Glo Viability Assessment for CCTE's HepG2 Seahorse XF Respirometric Screening Assay [post-hoc], Simmons Lab (AID 2284007; active means hit-call score of the fitted dose curve at least 0.9, where 1 is the maximum;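 on AC50: cells exposed to chemical for 90 min before the ATP read; actives lower ATP signal relative to DMSO baseline meaning reduced viability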). Put shortly: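 Post-hoc viability check on the HepG2 respirometry plates: luciferase-based ATP signal measured once, after 90 min compound exposure spanning 125 nM–100 uM final. Activity was referenced to DMSO as baseline.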
For orientation: In ATP-based viability assays light output follows the ATP content of the culture.

Assay [18] is described as follows: CCTE_Harrill_HTTr_CellCount_MCF7: CCTE's Cell Proliferation Assessment for the High-Throughput Transcriptomics (HTTr) Platform, Harrill Lab (AID 2284012; active means hit-call score of the fitted dose curve at least 0.9, where 1 is the maximum;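 further: intended direction is loss of nuclei count meaning fewer cells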). The method in brief: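 For this full-screen endpoint, MCF-7 cultures received eight compound dilutions for six hours. Well nuclei counts from Hoechst imaging were analyzed relative to DMSO.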
In assay [19] the target is Estrogen receptor (Homo sapiens) (UniProt P03372). Put plainly: CCTE_Deisenroth_AIME_96WELL_LUC_Active: CCTE's 96-well Estrogen Receptor Transactivation Assay with AIME metabolic competence (ERTA luciferase; metabolism positive), Deisenroth Lab (AID 2284023; active means hit-call score of the fitted dose curve at least 0.9, where 1 is the maximum). The method in brief:
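Metabolism-positive mode: induced rat hepatic S9 in alginate microspheres conditions test solutions (0.002 - 200 uM, 10 points) for 2 hours. VM7Luc4E2 ER luciferase reporter cells then exposed 24 h; positive-direction fit against 17beta-estradiol, n=4 typical.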

The target is the same in assay [20]. Nature of the assay: CCTE_Deisenroth_AIME_96WELL_LUC_Inactive: CCTE's 96-well Estrogen Receptor Transactivation Assay without AIME metabolic competence (ERTA luciferase; metabolism negative), Deisenroth Lab (AID 2284025; active means hit-call score of the fitted dose curve at least 0.9, where 1 is the maximum). Put shortly: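 Metabolism-negative arm: chemicals (0.002–200 uM, 10 points) incubated 2 h with alginate-water microspheres, then medium moved onto VM7Luc4E2 cells for 24 h luciferase read-out. Positive direction vs 17beta-estradiol; n≥4 experiments.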

Results filed as inconclusive are left out. The source made the active and inactive calls. How the source made its calls, unless noted: active means hit-call score of the fitted dose curve at least 0.9, where 1 is the maximum; inactive means score below 0.9.

Chain of Estrogen receptor (Homo sapiens) (P03372 whole entry, looked up): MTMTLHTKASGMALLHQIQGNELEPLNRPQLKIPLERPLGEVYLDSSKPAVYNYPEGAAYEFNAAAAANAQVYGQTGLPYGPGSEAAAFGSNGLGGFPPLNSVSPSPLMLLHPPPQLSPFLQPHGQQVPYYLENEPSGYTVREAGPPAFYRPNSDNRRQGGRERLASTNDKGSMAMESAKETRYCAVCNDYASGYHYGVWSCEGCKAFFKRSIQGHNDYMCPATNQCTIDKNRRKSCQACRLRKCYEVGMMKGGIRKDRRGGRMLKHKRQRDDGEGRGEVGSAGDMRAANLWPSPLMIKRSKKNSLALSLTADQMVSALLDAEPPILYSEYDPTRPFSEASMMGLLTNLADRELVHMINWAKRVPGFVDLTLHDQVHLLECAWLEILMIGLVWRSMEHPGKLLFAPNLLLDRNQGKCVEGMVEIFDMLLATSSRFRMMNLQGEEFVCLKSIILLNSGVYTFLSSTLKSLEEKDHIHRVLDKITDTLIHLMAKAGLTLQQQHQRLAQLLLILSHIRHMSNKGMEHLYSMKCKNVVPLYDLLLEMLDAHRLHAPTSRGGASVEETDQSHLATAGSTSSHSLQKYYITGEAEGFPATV

Regarding `O=C(O)CN(CC(=O)O)CC(=O)O`, the compound was classed as inactive in assay [1], in assay [2], in [3], in assay [4], in assay [5] and in assay [6]. Besides, the compound was called inactive in assay [7], in assay [8], in [9], in [10], in assay [11] and in [12]. Besides, the result in assay [13] and in [14] was inactive.

Usually AC50 stands for the midpoint of the concentration-response curve, whichever way the signal moves. Take `CCN(CC)CCOc1ccc(C(=C(Cl)c2ccccc2)c2ccccc2)cc1`: the concentration at half-maximal activity (AC50) in assay [15] is 91 µM (active); in assay [17], 84.2 µM (active); in assay [1], 2.58 µM (active); in [2], 2.62 µM (active); in [5], 2.68 µM (active); in assay [8] it was 20 µM (active). In assay [9], the half-maximal activity concentration (AC50) was 29.1 µM (active). Also, the call in [16], in [3], in assay [4], in [6], in assay [7] and in [10] was inactive. Moreover, the call in assay [11], in [12], in assay [13] and in assay [14] was inactive.

For `CC(N)=O`, the outcome in assay [1], in assay [2], in assay [3], in assay [18], in [5] and in assay [6] was inactive. For the same compound, the outcome in assay [7], in [8], in assay [9], in [10], in assay [11] and in assay [12] was inactive. The result in assay [13] and in assay [14] was inactive.

As to `Oc1ccc(O)cc1`, the outcome in assay [1], in assay [2], in [3], in assay [18], in [5] and in [6] was inactive. Moreover, the call in assay [7], in [8], in assay [9], in assay [10], in assay [11] and in assay [12] was inactive. Besides, the compound was called inactive in [13] and in assay [14]. The AC50 was 50.2 µM (active) in assay [19] and 71.8 µM (active) in [20].

As for `O=C(N[C@@H](c1ccccc1)[C@@H]1CCCCN1)c1cccc(C(F)(F)F)c1Cl`, the AC50 in [1] is 4.39 µM (active); in assay [2], 4.39 µM (active); in [5], 3.29 µM (active); in [8], 5 µM (active); in assay [11] it was 5 µM (active); in assay [12] it was 5 µM (active). In addition, the values for the AC50 in [13] and in assay [14] were 1.99 µM (active) and 9.13 µM (active), respectively. For the same compound, the outcome in assay [3], in assay [4], in assay [18], in assay [6], in assay [7] and in assay [9] was inactive. In addition, the call in [10] was inactive.

Consider `Cc1cc(Cc2ccc(N)c(C)c2)ccc1N`, for which the half-maximal activity concentration (AC50) was 50 µM (active) in assay [15]; 15.8 µM (active) in assay [1]; 14.9 µM (active) in assay [2]; 30 µM (active) in assay [7]; 30 µM (active) in [8]; 20 µM (active) in assay [11]. Moreover, the AC50 in [12] is 29.9 µM (active); in assay [14], 26 µM (active). Besides, the outcome in assay [16], in [3], in [4], in assay [5], in [6] and in assay [9] was inactive. The compound was called inactive in [10] and in [13].

Regarding `Cc1ccc(C(C)(C)C)c(O)c1`, the call in assay [15], in [16], in assay [17], in assay [2], in [3] and in assay [18] was inactive. In addition, the compound was called inactive in [5], in assay [6], in assay [7], in [9], in assay [10] and in assay [11]. Besides, the call in assay [12] and in [13] was inactive. Besides, the half-maximal activity concentration (AC50) in assay [1] is 10.3 µM (active); in assay [8], 29.9 µM (active); in assay [14] it was 11.8 µM (active).

As for `CC(C)OC(=O)C(C)(C)Oc1ccc(C(=O)c2ccc(Cl)cc2)cc1`, in assay [15], the half-maximal activity concentration (AC50) is 37.2 µM (active). The outcome in [3] and in assay [18] was inactive.

In the case of `CC1=C(C)S(=O)(=O)CCS1(=O)=O`, the outcome in assay [1], in [2], in assay [3], in [18], in [5] and in assay [6] was inactive. Besides, the compound was classed as inactive in assay [7], in [8], in [9], in assay [10], in [11] and in assay [12]. Moreover, the call in assay [13] and in assay [14] was inactive.

In the case of `C/C=C/c1ccc(OC)cc1`, the result in assay [1], in [2], in assay [3], in assay [18], in [5] and in [6] was inactive. For the same compound, the compound was called inactive in [7], in [8], in assay [9], in assay [10], in assay [11] and in assay [12]. In addition, the compound was classed as inactive in assay [13] and in assay [14].

The values are drawn from PubChem BioAssay (EPA / NIEHS).
